Our source for the growth inhibition values is PubChem BioAssay (NCI).

Compounds without any hit were thinned out: in the full panel of roughly 79,000, 15% have a hit. Values without a mark were called inactive. The source made the active and inactive calls. No stated cut-off is given here; in the data, active means growth inhibition above about 70%; inactive means the rest.

The assay can be described thus: NCI Yeast Anticancer Drug Screen. Data for the cln2 rad14 strain (AID 165).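 Further: 0% = growth equal to vehicle treated cultures.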 The following applies: S. cerevisiae cln2 rad14 strain, at 50.0 µM, active compounds read high. The gist of the method: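 cln2 rad14 yeast strain; compound exposure; growth inhibition read vs vehicle controls.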
In the case of `Nc1ncc2[nH]c(I)nc2n1`, the growth inhibition was 0.7%.
The value for `CCC1(c2ccccc2)CCCC/C1=N/NC(N)=O` (centres undefined) was 2.2%; that for `CC(=N/NC(=S)NCCN1CCCC1)/C(C)=N\NC(=S)NCCN1CCCC1` was 10.6%; that for `O=C(NN1C(=O)c2cccc3cccc(c23)C1=O)NN1C(=O)c2cccc3cccc(c23)C1=O` was 99.5% (active).
With `Cc1c(COC(=O)NC(C)C)c(COC(=O)NC(C)C)c2n1CS(=O)(=O)C2`, the growth inhibition was 7.3%.
As for `CC1(C(=O)O)CCCC2(C)c3ccc(O)cc3CCC12` (centres undefined), the figure is -3%.
The value for `C1CCc2[nH]nc(-c3n[nH]c4c3CCCCC4)c2CC1` was 9.95%.
The value for `CN(C)CCN1C(=O)c2c(c3cccn3c3c2cnn3-c2ccccc2)C1=O` was -43%; that for `N#CC1=CCc2ccccc2N1C(=O)Oc1ccccc1` was 19.4%; that for `O=C(NNc1nc(N2CCOCC2)nc(N2CCOCC2)n1)c1ccccc1` was 15.3%.
Turning to `CC(=O)OCc1ccc(C)cc1`, the growth inhibition was -32.8%.
In the case of `Cn1cnc([N+](=O)[O-])c1Sc1ccncc1S(N)(=O)=O`, the growth inhibition is 2.1%.
For `CCN(CC)CCCNC(Cc1ccccc1)c1ccc(OC)cc1` (centres undefined), the growth inhibition was 9.05%.
`C=C1CCc2ccccc2C1=O`: the growth inhibition is -5.55%.
The value for `O=S(Nc1ccc(Cl)cc1)c1ccccc1` (centres undefined) was 4.1%; that for `O=C1C(O)=C(Cl)C(=O)C(OC2=C(Cl)C(=O)C(OC3=C(Cl)C(=O)C(OC4=C(Cl)C(=O)C(Cl)=C(Cl)C4=O)=C(Cl)C3=O)=C(Cl)C2=O)=C1Cl` was -4.3%.
The value for `CCCCCCCCCCCc1cc(=O)c2c(O)cccc2o1` was -3.9%.
The value for `CCCCNS(=O)(=O)c1cc(C(=O)O)cc(C(=O)O)c1` was -33.9%.
In the case of `C=C1CC2(CCC3C4CC=C5CC(O)CCC5(C)C4CCC32C)OC1=O` (centres undefined), the growth inhibition was 46.3%.
Turning to `CCC(c1ccccc1)c1cc(C(C)(C)C)cc(C(C)(C)C)c1O` (centres undefined), the growth inhibition was -2.25%.
The value for `O=C1CCC2(O1)c1ccc(O)cc1Oc1cc(O)ccc12` was -3.9%; that for `C=Nc1ccc(C)cc1` was -15.7%.
Take `O=[N+]([O-])c1cc(Br)ccc1N1CCCC1`: the growth inhibition was -11.7%.
Take `ClNc1nc(NCl)nc(NCl)n1`: the growth inhibition was 2%.
Regarding `CCCCCCCCCCCCCCCCc1c(C)nc(N(C)C)oc1=O`, the growth inhibition was 8.2%.
As to `CN(C)CCNc1cccc2oc3ccc(O)cc3c(=O)c12`, the growth inhibition was -2.3%.
The value for `CCOC(=O)c1c[nH]c2ccc3c(nc(C)n3C)c2c1=O` was 11.9%; that for `O=S(=O)(O)SCC1=NCCN1` was -34.9%; that for `NC(=O)C1CCCN(C2OC(COP(=O)(O)OP(=O)(O)OCC3OC(n4cnc5c(N)ncnc54)C(OP(=O)(O)O)C3O)C(O)C2O)C1` (centres undefined) was 1.5%.
The value for `COC(=O)c1cccn1C(=O)c1ccc(C)c(OCc2ccccc2)c1[N+](=O)[O-]` was -8.3%.
On to `CCCCSC(CC(O)C(O)COC(=O)c1ccc([N+](=O)[O-])cc1)SCCCC` (centres undefined), for which the growth inhibition is 13%.
For `CCOC(=O)N1CN(C(=O)OCC)CN(C(=O)OCC)C1`, the growth inhibition was -7.6%.
The value for `CC(=O)OCC(OC(C)=O)C(OC(C)=O)C(OC(C)=O)C(O)CO` (centres undefined) was -6%.
The value for `COc1cc([C@@H]2c3cc4c(cc3[C@H](OC(=O)CCCC(=O)O)[C@H]3COC(=O)[C@H]23)OCO4)cc(OC)c1OC` was 32.3%; that for `O=C1c2ccccc2-c2ccc(-c3ccc4c5c(cccc35)C(=O)c3ccccc3-4)c3cccc1c23` was -0.85%; that for `OCCn1nnc2ccccc21` was 5.35%.
Turning to `O=C(O)c1cc(=O)[nH]c2ccccc12`, the growth inhibition was -0.95%.
`CCN(CC)CCOCC(=O)Nc1ccccc1C`: the growth inhibition was -37.5%.
The value for `O=C(O)Cc1ccccc1C(=O)O` was 13.8%.
